Data on 24 compounds can be found in PubChem BioAssay (NCATS).

SMILES strings stand for the structures. Inconclusive results are not listed. Calls of active or inactive are those of the source. The call rests on the fitted dose curve; in most records, active means well fitted inhibition curve with a large enough effect; inconclusive means small, poorly fitted or top-dose-only effect; inactive means flat fitted curve, though single readings scatter.

The test system of this assay is HEK293. Kind of assay: Cytotoxic Profiling of Annotated Libraries Using Quantitative High-Throughput Screening (AID 1296008). Further: nearly all actives have a fitted effect of over 60% in size. Conditions: Five cell lines viability, CellTiter-Glo ATP luminescence, 48-72 h; max response: hits give low values. In outline:
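Compounds were pin-transferred onto cells and incubated 48 or 72 hr at 37 degree Celsius, 95% humidity. CellTiter-Glo was added, plates sat 10 min at room temperature, then ATP-coupled luminescence was imaged as the viability read-out.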
`C=C[C@H]1[C@H](O[C@@H]2O[C@H](CO[C@@H]3OC[C@](O)(CO)[C@H]3O)[C@@H](O)[C@H](O)[C@H]2O)OC=C2C(=O)OCC[C@H]21`: the compound was classed as inactive.
As for `CNC(=O)O[C@H]1COc2ccc(N3CCN(C4COC4)CC3)cc2[C@@H]1NC(=O)c1ccc(F)cc1`, the entry is “inactive”; as for `CC(=O)[C@@H]1CC[C@]2(C(=O)O)CC[C@]3(C)C(CCC4[C@@]5(C)CC[C@H](O)C(C)(C)C5CC[C@]43C)C12` (some centres undefined), “inactive”.
With `O=C(NCC(=O)N1CC[C@H](NC2CCC(O)(c3ccc(-c4ncccn4)cn3)CC2)C1)c1cccc(C(F)(F)F)c1` (some centres undefined) the entry was “inactive”; with `COC(=O)C[C@@H]1C(C(=O)O)=CO[C@@H](O[C@@H]2O[C@H](CO)[C@@H](O)[C@H](O)[C@H]2O)/C1=C\COC(=O)/C=C\c1ccccc1`, “inactive”.
For the compound `CC(=O)NCCCCn1c2c(c3ccccc31)C(=O)NCC2`, the outcome was inactive.
As for `COC(=O)C1C(c2ccc(O)cc2)C(C(=O)OC)C1c1ccc(O)cc1` (centres undefined), the entry is “inactive”.
As for `CC(=O)N1c2ccccc2C2(O)CC3C(=O)NC(CC(C)C)C(=O)N3C12` (centres undefined), the entry is “inactive”.
For `CC(C)C1=CC2=CCC3[C@](C)(CCC[C@@]3(C)C(=O)O)C2CC1O` (some centres undefined), the compound was called inactive.
With `C[C@@H]1O[C@@H](OC[C@H]2O[C@@H](OCCc3ccccc3)[C@H](O)[C@@H](O)[C@@H]2O)[C@H](O)[C@H](O)[C@H]1O` the entry was “inactive”; with `OCCc1ccc(O[C@@H]2O[C@H](CO)[C@@H](O)[C@H](O)[C@H]2O)c(O)c1`, “inactive”.
For `C/C=C(\C)C(=O)OC[C@H]1O[C@H](O[C@H]2O[C@H](CO)[C@@H](OC(=O)/C(C)=C/C)[C@H](O)[C@H]2O[C@@H]2O[C@H](CO)[C@@H](O)[C@H](O)[C@H]2O)[C@H](O[C@@H]2O[C@H](CO)[C@@H](O)[C@H](O)[C@H]2O)[C@@H](O)[C@@H]1O`, the outcome was inactive.
As for `COc1cc([C@H]2OC[C@]3(OC(C)=O)[C@@H](c4ccc(O[C@@H]5O[C@H](CO)[C@@H](O)[C@H](O)[C@H]5O)c(OC)c4)OC[C@H]23)ccc1O`, the entry is “inactive”.
As for `CCn1nnnc1NCc1ccc(C(C)C)cc1`, the entry is “inactive”; as for `C=C1C[C@]23C[C@H]1CC[C@H]2[C@]1(C)CCC[C@@]2(CO)C(=O)O[C@H]([C@H]21)[C@@H]3O`, “inactive”.
Turning to `CC(=O)O[C@@H]1C[C@]2(C)[C@@]3(CCC4[C@@]5(C)CC[C@H](O[C@@H]6O[C@H](C(=O)O)[C@@H](O)[C@H](O[C@@H]7O[C@H](CO)[C@H](O)[C@H](O)[C@H]7O[C@@H]7O[C@@H](C)[C@H](O)[C@@H](O)[C@H]7O[C@@H]7OC[C@](O)(CO)[C@H]7O)[C@H]6O[C@@H]6O[C@H](CO)[C@H](O)[C@H](O)[C@H]6O)C(C)(C)C5CC[C@]42C)O[C@@H](O)[C@]12C3CC(C)(C)[C@@H](OC(=O)/C=C/c1ccc(O)c(O)c1)[C@@H]2OC(=O)/C=C/c1ccccc1` (some centres undefined), the compound was classed as inactive.
Regarding `CC(C)CC(=O)OC[C@H]1O[C@@](COC(=O)CC(C)C)(O[C@H]2O[C@H](CO)[C@@H](O)[C@H](O)[C@H]2O)[C@@H](OC(=O)CC(C)C)[C@@H]1OC(=O)CC(C)C`, the result was inactive.
As for `NC(=O)c1cccc(-c2cc(O)cc(OC(=O)NC3CCCCC3)c2)c1`, the entry is “inactive”.
As to `CC1(C)CC(=O)N(CCCCN2CCN(c3ncccn3)CC2)C(=O)C1`, the outcome was inactive.
As for `C[C@H](NCc1ccc(OCc2ccccc2F)cc1)C(N)=O`, the entry is “inactive”; as for `C[C@@H]1C(=O)O[C@H]2CC34[C@H]5C[C@@H](C(C)(C)C)C36[C@@H](OC(=O)[C@@H]6O)OC4(C(=O)O5)[C@]21O` (some centres undefined), “inactive”.
As for `CC1CCC2(NC1)OC1C(=O)C3C4CCC5CC(O[C@@H]6O[C@H](CO)[C@@H](O)[C@H](O)[C@H]6O[C@@H]6O[C@@H](C)[C@H](O)[C@@H](O)[C@H]6O)CCC5(C)C4CCC3(C)C1C2C` (some centres undefined), the entry is “inactive”.
With `Cc1nn(C)c(COc2ccc(N3CCN(S(=O)(=O)N(C)C)CC3)cc2)c1-c1cccc2c(CCCOc3cccc4ccccc34)c(C(=O)O)n(CCN3CCOCC3)c12` the entry was “inactive”; with `C/C=C(\C)C(=O)O[C@H]1[C@H](O)[C@]2(COC(C)=O)[C@H](O)C[C@]3(C)C(=CCC4[C@@]5(C)CC[C@H](O[C@@H]6O[C@H](C(=O)O)[C@@H](O[C@@H]7O[C@H](CO)[C@@H](O)[C@H](O)[C@H]7O)[C@H](O)[C@H]6O[C@@H]6O[C@H](CO)[C@@H](O)[C@H](O)[C@H]6O)[C@](C)(CO)C5CC[C@]43C)[C@@H]2CC1(C)C` (some centres undefined), “inactive”.
